# Records with an inconclusive call do not appear. Entries that show only a call come without a potency. Activity calls are given as the source filed them. Calls follow the shape of the dose curve; as a rule, active = well fitted curve in the direction sought with a large enough effect; inconclusive = small, poorly fitted or top-dose-only effect, or another doubt; inactive = no such curve, though single readings can be large or run the other way.
# Biological target: Pyruvate kinase PKLR (Homo sapiens) (UniProt P30613)
# Sequence (P30613 whole entry, looked up): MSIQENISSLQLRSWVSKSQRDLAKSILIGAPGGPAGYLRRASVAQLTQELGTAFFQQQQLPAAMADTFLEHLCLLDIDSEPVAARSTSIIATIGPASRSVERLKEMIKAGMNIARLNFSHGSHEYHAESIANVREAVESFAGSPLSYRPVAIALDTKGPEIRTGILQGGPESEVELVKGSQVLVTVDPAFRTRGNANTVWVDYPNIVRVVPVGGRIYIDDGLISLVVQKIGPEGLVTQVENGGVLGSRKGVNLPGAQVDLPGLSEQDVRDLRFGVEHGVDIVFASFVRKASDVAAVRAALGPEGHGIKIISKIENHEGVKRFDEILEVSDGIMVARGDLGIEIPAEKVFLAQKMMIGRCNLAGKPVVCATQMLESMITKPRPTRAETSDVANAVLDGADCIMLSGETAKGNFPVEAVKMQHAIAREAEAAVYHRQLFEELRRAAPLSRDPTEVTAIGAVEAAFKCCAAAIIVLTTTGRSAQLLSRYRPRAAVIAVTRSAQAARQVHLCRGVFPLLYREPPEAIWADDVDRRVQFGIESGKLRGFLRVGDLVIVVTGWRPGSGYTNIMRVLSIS
# Test: Confirmation Concentration-Response Assay for Activators of Human Reticulocyte Pyruvate Kinase
# Conditions: purified hPK-R, Kinase-Glo ATP luminescence, 1 h; series mostly up to 57.5 µM
# Description: Confirmatory assay NIH Chemical Genomics Center [NCGC] Wael M. Rabeh, Lyudmila Nedyalkova and Hee-Wan Park [Structural Genomics Consortium, 100 College St. Toronto, Ontario, Canada] NCGC Assay Overview: Human pyruvate kinase reticulocyte (hPK-R) enzyme was supplied as a highly purified (>95% pure) preparation from Structural Genomics Consortium in Toronto (Ontario, Canada) and assayed for its ability to generate ATP from ADP using phosphoenolpyruvate (PEP) as a substrate. ATP generation was detected in a coupled reaction by luciferase-mediated luminescence, an ATP-dependent process. Pyruvate kinase substrates, PEP and ADP, were present in the assay at Km and approximately 10-fold below Km respectively. The enzyme was assayed at an intermediate level of activity to screen for both inhibitors and activators.
# NCGC Assay Protocol Summary for R-isoform Three uL of substrate mix (at r.t.) in assay buffer (50 mM Imidazole pH7.2, 50 mM KCl, 7 mM MgCl2, 0.01% Tween 20, 0.05% BSA) was dispensed into white solid bottom 1,536 well microtiter plates so that the final concentrations of substrates in the assay were 0.1 mM ADP and 0.5 mM PEP. 23 nL of compound were delivered by a pin tool and 1 uL of enzyme mix (final concentration of 0.1 nM) in assay buffer (4 degree Celsius) was added. Plates were incubated at room temperature for 1 hour. Two uL of detection mix (Kinase-Glo, Promega; at 4 degree Celsius protected from light) was added and luminescence read by a ViewLux (Perkin Elmer) at 1 second exposure/plate. Data were normalized to the uninhibited (row 31). Additionally, a no enzyme and 5-fold enzyme control was dispensed in row 32, split equally between the two conditions.
row,SMILES,Potency
1,O=C(CN1C(=O)N/C(=C\c2cccn2-c2cccc(C(=O)O)c2)C1=O)Nc1ccccc1F,inactive
2,Cc1cc2c(s1)c1cnn(-c3ccccc3)c(=O)c1n2C,inactive
3,Cc1cc2c(s1)c1cnn(Cc3ccc(F)cc3)c(=O)c1n2C,inactive
4,COc1ccc(S(=O)(=O)N2CCN(S(=O)(=O)c3ccc4c(c3)OCCO4)CC2)cc1,1410 nM (active)
5,Cc1cc2c(s1)c1cnn(Cc3c(F)cccc3F)c(=O)c1n2C,inactive
6,Cc1cc2c(s1)c1cnn(Cc3ccc(C(C)C)cc3)c(=O)c1n2C,inactive
7,COc1ccc(S(=O)(=O)N2CCN(S(=O)(=O)c3c(F)cccc3F)CC2)cc1,inactive
8,Cc1cc2c(s1)c1cnn(Cc3ccc(C(F)(F)F)cc3F)c(=O)c1n2C,inactive
9,Cn1c2ccsc2c2ncn(Cc3ccccc3F)c(=O)c21,inactive
10,Cc1cc2c(s1)c1cnn(Cc3ccc(S(C)(=O)=O)cc3)c(=O)c1n2C,inactive
11,Cc1cc2c(s1)c1cnn(Cc3ccc(-c4ccccc4)cc3)c(=O)c1n2C,inactive
12,Cn1c2ccsc2c2cnn(Cc3ccccc3F)c(=O)c21,inactive
13,Cc1cc2c(s1)c1cnn(Cc3ccccc3F)c(=O)c1n2C(C)C,inactive
14,Cc1cc2c(s1)c1cnn(Cc3cccc(Cn4ncc5c6sc(C)cc6n(C)c5c4=O)c3F)c(=O)c1n2C,inactive
15,Cc1ccc(Cn2ncc3c4sc(C)cc4n(C)c3c2=O)cc1,inactive
16,Cn1c2cc(B(O)O)sc2c2cnn(Cc3ccccc3F)c(=O)c21,inactive
17,O=S(=O)(NCCCCCNS(=O)(=O)c1c(F)cccc1F)c1ccc2c(c1)OCCO2,inactive
18,Cn1c2cc(C#N)sc2c2cnn(Cc3ccccc3F)c(=O)c21,inactive
19,Cc1cc2c(s1)c1cnn(Cc3cccc(F)c3F)c(=O)c1n2C,inactive
20,Cc1ccc(Cn2ncc3c4sc(C)cc4n(C)c3c2=O)c(C)c1,inactive

row,SMILES,Potency
1,O=S(=O)(c1ccc2c(c1)OCCCO2)N1CCN(S(=O)(=O)c2c(F)cccc2F)CC1,inactive
2,O=S(=O)(c1cccc(C(F)(F)F)c1)N1CCN(S(=O)(=O)c2ccc3c(c2)OCCO3)CC1,inactive
3,Cc1cc2c(s1)c1cnn(Cc3ccc(C(F)(F)F)cc3)c(=O)c1n2C,inactive
4,O=S(=O)(c1ccc2c(c1)OCCO2)N1CCN(S(=O)(=O)c2cccc[n+]2[O-])CC1,inactive
5,Cc1cc2[nH]c3c(=O)n(Cc4ccccc4F)ncc3c2s1,inactive
6,COc1cc2c(s1)c1cnn(Cc3ccccc3F)c(=O)c1n2C,inactive
7,CCc1cc2c(s1)c1cnn(Cc3ccccc3F)c(=O)c1n2C,inactive
8,COc1ccc(Cn2ncc3c4sc(C)cc4n(C)c3c2=O)cc1F,inactive
9,Cn1c2cc(C=O)sc2c2cnn(Cc3ccccc3F)c(=O)c21,inactive
10,Cc1cc2c(s1)c1cnn(Cc3cc(C(F)(F)F)cc(Cl)c3F)c(=O)c1n2C,inactive
11,CC(C)c1cc2c(s1)c1cnn(Cc3ccccc3F)c(=O)c1n2C,inactive
12,N#Cc1ccc(S(=O)(=O)N2CCN(S(=O)(=O)c3ccc4c(c3)OCCO4)CC2)cc1,inactive
13,O=S(=O)(c1c(F)cccc1F)N1CCN(S(=O)(=O)c2c(F)cccc2F)CC1,inactive
14,CC1(C)CCc2cc(S(=O)(=O)N3CCN(S(=O)(=O)c4c(F)cccc4F)CC3)ccc2O1,inactive
15,Cc1cc2c(s1)c1cnn(Cc3ccc(F)cc3F)c(=O)c1n2C,inactive
16,CC(=O)Nc1cc2c(s1)c1cnn(Cc3ccccc3F)c(=O)c1n2C,inactive
17,O=S(=O)(c1ccc2c(c1)OCCO2)N1CCN(S(=O)(=O)c2ccc3c(c2)OCCO3)CC1,inactive
18,Cn1c2cc([N+](=O)[O-])sc2c2cnn(Cc3ccccc3F)c(=O)c21,inactive
19,Cc1cc2c(s1)c1cnn(Cc3cccc(F)c3)c(=O)c1n2C,inactive
20,O=S(=O)(c1ccc(F)cc1)N1CCN(S(=O)(=O)c2ccc3c(c2)OCCO3)CC1,inactive
